# Screening data deposited in PubChem BioAssay by National Center for Advancing Translational Sciences (NCATS).
# Compounds with a hit are over-represented: about 1.8% of the library has one in this group of screens.
# TSHR antagonist: human thyrotropin receptor antagonism | P16473 | TSHR-expressing cells, TSH-stimulated cAMP HTRF, 2 h; hits give low values | activity change, negative = inhibition, % at 11.5 µM | 330,000 tested, 0.2% active;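 active means activity change below a set negative limit, meaning inhibition stronger than a set level, cut at about -70% in these data; inconclusive means activity change between two set negative limits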
#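 Read-out is FRET at 665 nm (cryptate excitation 337 nm) from a cryptate-tagged anti-cAMP antibody, competed by cell cAMP against cAMP-d2. Compounds are tested on freshly harvested TSHR cells challenged with 4nM TSH (EC80) for 2 hours at 37 deg C.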
# GLP-1R agonist: GLP-1 receptor (human) agonism. HEK293 GLP-1R CRE-luciferase, luminescence, 4-6 h; cells express a hypersensitive GLP-1R form. Potency, µM (titrated, usually from 45.6 µM), actives largely listed as activators. 380,000 tested, 0.007% active
# GLP1R inv ag: inverse agonists of human GLP-1 receptor; P43220; HEK293 GLP-1R CRE-luciferase, luminescence, 24 h; GLP-1R form is constitutively active; Potency, µM (doses to about 38.3 µM), most hits filed as inhibitors; 410,000 tested, 1.6% active; further: nearly all actives have a fitted effect of over 55% in size
#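 Assay principle: reduced luminescence from a cAMP-responsive reporter in HEK293 cells co-expressing a constitutively active GLP-1R. Conditions: 24 hr compound incubation, 37 deg C, 5% CO2.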
# PTHR1 agonist: PTHR1 (human) receptor agonism; Q03431; HEK293 GP2 PTHR1 cells, GloSensor cAMP luminescence, 1 h; Potency, µM (series often up to 115 µM), actives largely listed as activators; 410,000 tested, 0.075% active; AID 743266; further: nearly all actives have a fitted effect of over 55% in size
# Target sequence (Q03431 whole entry, looked up): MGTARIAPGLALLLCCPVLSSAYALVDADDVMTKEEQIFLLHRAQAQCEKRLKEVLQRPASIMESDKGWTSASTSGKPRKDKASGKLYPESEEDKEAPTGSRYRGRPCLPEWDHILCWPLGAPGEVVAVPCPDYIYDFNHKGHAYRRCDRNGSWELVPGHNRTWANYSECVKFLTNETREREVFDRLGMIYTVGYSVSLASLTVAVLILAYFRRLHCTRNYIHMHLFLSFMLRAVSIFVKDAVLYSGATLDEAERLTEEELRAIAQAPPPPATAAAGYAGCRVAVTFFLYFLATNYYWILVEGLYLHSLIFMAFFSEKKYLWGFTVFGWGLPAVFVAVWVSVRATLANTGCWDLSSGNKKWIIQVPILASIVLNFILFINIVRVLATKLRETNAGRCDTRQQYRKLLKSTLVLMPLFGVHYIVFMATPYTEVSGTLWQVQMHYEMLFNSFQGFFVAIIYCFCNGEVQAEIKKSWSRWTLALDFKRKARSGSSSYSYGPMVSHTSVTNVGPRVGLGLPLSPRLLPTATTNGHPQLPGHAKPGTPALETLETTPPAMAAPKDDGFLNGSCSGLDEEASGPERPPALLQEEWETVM
#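 HEK-293-derived GP2 cells expressing PTHR1 and a GloSensor cAMP reporter, 3,000/well, plated overnight, given luciferin plus IBMX (each 0.5 mM as added) for 1 h at 37 °C, then compound for 1 h at 37 °C. Luminescence was read after 15 min at room temperature.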
# GLP1R cytotox: cytotoxicity in counter-screen for GLP-1R inverse agonists; HEK293 cAMP-luciferase reporter cells, luminescence, 24 h; Potency, µM (highest dose often 38.3 µM), most hits filed as inhibitors; 410,000 tested, 0.13% active; AID 624418;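 further: loss of luciferase light is scored as toxicity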
#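 Cells in DMEM/10% Nu serum/1% pen-strep, 1536-well format. Pre-incubated 12 h, dosed with 23 nL compound, incubated a further 24 h. Luciferase detection, 12 min at room temp, luminescence.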
# Hits are given with their value; . = inactive; ? = inconclusive; / = no result given; [ ] = remark or other dose. Unless noted, the call rests on the fitted dose curve; in most records, active means well fitted curve in the direction sought with a large enough effect; inconclusive means small, poorly fitted or top-dose-only effect, or another doubt; inactive means no such curve, though single readings can be large; an effect the other way counts as inactive or inconclusive.
SMILES,TSHR antagonist,GLP-1R agonist,GLP1R inv ag,PTHR1 agonist,GLP1R cytotox
O=C(Nc1ccc2c(c1)OCCO2)c1ccc(Cl)c(Cl)c1,.,.,.,.,.
CCOc1cc(/C=C/C(=O)c2ccc3c(c2)OCCO3)ccc1OCC(=O)N(C)C,.,.,13µM,.,.
CCCCN(C)CCNC(=S)Nc1ccc2nc(N3CCN(CC)CC3)cc(C)c2c1,.,.,1.12µM,.,5.01µM
O=C(CSc1nnnn1C1CCCCC1)Nc1cccc(NC(=O)c2ccco2)c1,.,.,7.08µM,.,.
O=C1C(Cl)=C(NCCN2CCCCC2)C(=O)c2ccccc21,.,.,11µM,.,?
COc1cc(O)ccc1-c1nc2cc(C)ccn2c1Nc1ccccc1C,/,/,10µM,.,.
COc1ccc(CNC(=S)N/N=C(\C)c2ccc(OC)cc2)cc1,.,.,?,.,?
CC(C)(C)C(=O)OCCNc1nc(-c2ccccc2)nc2ccccc12,.,.,12.6µM,.,?
Cc1cccc(NS(=O)(=O)c2ccc3c(c2)CC(C)N3C(=O)C2CCC2)c1C (centres undefined),/,/,?,.,.
CCCCCOc1ccc(C2SC(=O)NC2=O)cc1OCC (centres undefined),/,.,/,/,/
CCOc1ccc(-c2nonc2NC(=O)COc2ccc(C)c(C)c2)cc1OCC,/,/,.,.,.
Cc1cccc(C2=NN(c3ccccc3)[C@@H](C(=O)N3CCOC3=O)[C@@H]2c2ccc(F)cc2)c1,.,.,13µM,.,.
Cc1cc(S(=O)(=O)N2CCN(c3c(C)cccc3C)CC2)ccc1F,.,.,?,.,.
CC(=O)c1ccc(NC(=O)CSc2nnc3ccc(-c4ccc(Br)cc4)nn23)cc1,/,/,.,.,.
CC1=C(C(=O)NC(C)CCc2ccccc2)C2(CCC(C)CC2)OC1=O (centres undefined),.,.,8.9µM,.,.
CN(c1ccccc1)S(=O)(=O)c1ccc(NC(=O)c2ccccc2)cc1,.,.,10µM,.,.
CN1CCN(NC(=O)c2cn(-c3ccccc3)nc2-c2cccc(Br)c2)CC1,.,.,3.2µM,.,?
O=C(O)Cn1cc(/C=C/[N+](=O)[O-])c2ccccc21,.,.,.[7.66 µM],.,.[7.66 µM]
CC(C)NC(=S)N1CCN(Cc2ccc3c(c2)OCO3)CC1,.,.,.,.,.
COC(=O)c1cn(C(=O)c2ccc(C)cc2C)c2ccccc12,.,.,5µM,.,.
Cc1ccc(C(=O)N2CCN(Cc3ccc4c(c3)OCO4)CC2)c(Cl)c1,.,.,6.3µM,.,.
COc1ccc(OCC(=O)Nc2ccc(N3CCN(C(=O)c4ccccc4)CC3)c(Cl)c2)cc1,.,.,10µM,.,.
COc1cccc(C2C(C(=O)Nc3ccc(C)cc3C)=C(C)Nc3c(C(=O)Nc4cccc(C)c4)cnn32)c1OC (centres undefined),/,/,?,.,.
COc1cccc(N/C(SCc2ccccc2C)=C(/C#N)C(=O)NCc2cccs2)c1,.,.,7.1µM,.,.
COc1cc(OC)cc(C(=O)NCCOC23CC4CC(CC(C4)C2)C3)c1,.,.,10µM,.,.
SMILES,TSHR antagonist,GLP-1R agonist,GLP1R inv ag,PTHR1 agonist,GLP1R cytotox
O=C(CCC(=O)Nc1ccc(Cl)cc1)N/N=C/c1ccc2c(c1)OCO2,-72,.,.,.,.
CCC(C)c1ccc(OCc2ccc(C(=O)O)o2)cc1 (centres undefined),.,.,2µM,.,.
Cc1ccc(CNC(=O)CNC(=S)N(Cc2ccccc2)Cc2ccccc2F)cc1,.,.,10µM,.,.
CC1CC(=O)N(c2ccc(C(C)C)cc2)C(=O)C1,-118,.,.,.,.
COc1ccc(Cl)cc1NC(=O)C1Cc2cc(S(=O)(=O)N3CCCC3)ccc2N1C(C)=O (centres undefined),.,.,?,.,.
CCC1CCCCN1C(=O)CSc1nnc(-c2c[nH]c3ccccc23)o1 (centres undefined),.,.,11.2µM,.,.
O=C(NCC1(c2ccccc2)CCCC1)c1ccc(Br)cc1,.,.,?,.,.
COC(=O)c1ccccc1NC(=O)N1CCC(n2c(C)nc3cccnc32)CC1,/,/,.,.,.
Cc1ccc(NCc2ccccc2OCc2ccccc2F)cc1,.,.,?,.,.
Cc1ccc(-n2nnc(-c3nc(-c4cccs4)no3)c2N)c(C)c1,/,/,.,.,.
O=C(Cn1ccn(-c2ccc(F)cc2)c(=O)c1=O)Nc1ccccc1C(F)(F)F,/,/,.,.,.
COCCN1C(=O)c2oc3ccc(C)cc3c(=O)c2C12C(=O)N(C)c1ccccc12 (centres undefined),/,/,.,.,.
CN(c1ccccc1)S(=O)(=O)c1ccc(NC(=O)c2ccc(F)cc2)cc1,/,.,?,.,.
C/C(=N\NC(=S)NCc1ccccc1)c1cccc(Br)c1,.,.,8.9µM,.,?
COc1ccccc1-c1oc2ccccc2c1C#CCO,.,.,.,.,.
COc1ccccc1NC(=O)Cc1c(C(=O)O)[nH]c2ccc(Cl)cc12,/,/,.,.,.
O=C(Nc1cccc(C(F)(F)F)c1)Oc1ccc(Cl)c2cccnc12,.,.,12.6µM,.,.
CCN(CC)C(=O)Nc1ccc(OC[C@H](O)CNC(C)(C)C)c(C(C)=O)c1,/,.,/,/,/
N#Cc1ccccc1OCC(=O)Nc1cccc(S(=O)(=O)N2CCCC2)c1,.,.,.,.,.
COc1ccc(N(Cc2cccs2)C(=O)COc2ccc([N+](=O)[O-])cc2)cc1,/,/,?,.,.
COC(=O)c1[nH]c2ccc(C)cc2c1NC(=O)CN1CCCC(C)(C)C1,.,.,2.24µM,.,.
Cc1cc(Br)ccc1NC(=O)CN1C(=O)C2C3CC(c4ccccc4)C(C3)C2C1=O (centres undefined),.,.,10µM,.,.
CCCCC(=O)OC1=C(C(=O)c2ccccc2)N(CCC)S(=O)(=O)c2ccccc21,/,/,11µM,.,.
COc1ccc(CNc2oc(COc3ccccc3)nc2C#N)cc1,.,.,10µM,.,.
Fc1ccc(C(c2ccc(F)cc2)N2CCN(CC=Cc3ccccc3)CC2)cc1,/,.,/,/,/
